Records with an inconclusive call do not appear. A call without a number means that no potency is given here. Active and inactive are the calls of the source. Calls come from the whole dose curve.

The assay can be described thus: p53 small molecule agonists, cell-based qHTS assay with human liver microsomes: qHTS cell viability counter screen (AID 1963579). Note: nearly all actives have a fitted effect of over 45% in size. The note with it: p53RE-bla HCT-116 viability, ATP luminescence, 16 h, HLM; series mostly up to 66 µM; activity change, negative = cytotoxicity: at the top concentration. From the text:
National Center for Advancing Translational Sciences [NCATS]
Division of Preclinical Innovation [DPI]
U.S. Environmental Protection Agency [EPA]
National Institutes of Environmental Health Sciences [NIEHS]
National Toxicology Program [NTP]
U.S. Food and Drug Administration [FDA]
p53, a tumor suppressor protein, is activated following cellular insult, including DNA damage and other cellular stresses. The activation of p53 regulates cell fate by inducing DNA repair, cell cycle arrest, apoptosis, or cellular senescence. The activation of p53, therefore, is a good indicator of DNA damage and other cellular stresses. […] The activation of the reporter gene under culture conditions can be detected by fluorescence intensity. This cell line was used to screen the Tox21 10K compound library in the condition of presence of human liver microsomes and to identify agonists that activate the p53 signaling pathway after in vitro metabolic activation (Ooka et al., Archive of Toxicology 96:1975-1987, 2022).
Tox21 Assay Protocol Summary:
The p53RE-bla cells were dispensed at 4,000cells/3ul/well in 1536-well black-clear bottom plates. After the assay plates were incubated at 37 C, 5% CO2 incubator for 5 hours, 23 nL of compounds dissolved in DMSO, positive controls or DMSO only was transferred to the assay plate. Following compound addition, 3 uL of human liver microsomes (XenoTech, Kansas City, KS) at final concentration of 0.5 mg/mL and 1uL of B-Nicotinamide adenine dinucleotide 2'-phosphate (NADPH) at final concentration of 0.5 mg/mL were transferred to the assay plate. The plates were incubated at 37 C for 16 hours. 1 uL of LiveBLAzer detection mixture was added to each well and the plates were incubated at room temperature in the dark for 2 h. Fluorescence intensity at 460 and 530 nm emission and 405 nm excitation were measured by an Envision plate reader. For cell viability readout that measures cytotoxicity, 4 ul/well of CellTiter-Glo reagent was added into the assay plates using a Flying Reagent Dispenser. After 30 min incubation at room temperature, the luminescence intensity in the plates was measured using a ViewLux plate reader.
For orientation: qHTS replaces the single test concentration by a dilution series.
As for `CCCCCCc1ccc(O)cc1O`, the Potency result was “inactive”. Still for that read-out and setting: then `CCCCCCCCCC(=O)OC`, with “inactive”; and `NC(=O)NC1NC(=O)NC1=O` (stereo not given), with “inactive”; and `Cc1ncc([N+](=O)[O-])n1CCO`, with “inactive”. On the same count and under the same terms, then `CC(=O)Oc1c(C)c(C)c2c(c1C)CC[C@@](C)(CCC[C@H](C)CCC[C@H](C)CCCC(C)C)O2`, with “inactive”; and `C[N+](C)(C)CCCCCC[N+](C)(C)C`, with “inactive”; and `C=CCc1ccc(O)c(OC)c1`, with “inactive”. As to `CC(=O)CC(c1ccccc1)c1c(O)c2ccccc2oc1=O` (stereo not given), the Potency result was “inactive”. On the same count and under the same terms, the entry for `O=C(c1ccccc1)C(O)c1ccccc1` (stereo not given) is “inactive”; for `COCCCN` it is “inactive”; for `COCCOC(=O)c1ccccc1C(=O)OCCOC` it is “inactive”. The same measure, in the same setting: the entry for `CC(CCC(=O)O)(c1ccc(O)cc1)c1ccc(O)cc1` is “inactive”; for `Cc1ncc[nH]1` it is “inactive”; for `C[Si](C)(C)N[Si](C)(C)C` it is “inactive”. The same measure, in the same setting: then `O=C(O)c1ccc2c(c1)C(=O)OC2=O`, with “inactive”.

Take `Cc1ccc(C(=O)O)o1`: the Potency result is “inactive”. Same read-out and setting: then `CC(O)(P(=O)(O)O)P(=O)(O)O`, with “inactive”.

Consider `OC(CCl)CCl`, for which the “activity change, negative = cytotoxicity” value was -7.54% (inactive). As for `CCCCCC/C=C/CCCCCCCC(=O)O`, the Potency result was “inactive”. On the same count and under the same terms, the entry for `O=C(O)[C@H](O)[C@@H](O)[C@H](O)[C@H](O)CO` is “inactive”. As to `NC(=O)OCC(COC(N)=O)c1ccccc1`, the Potency entry was “inactive”. Still for that read-out and setting: then `O=NO`, with “inactive”; and `CN1CCC[C@H]1c1cccnc1`, with “inactive”; and `Cn1c([N+](=O)[O-])cnc1COC(N)=O`, with “inactive”. The same measure, in the same setting: then `Cc1ccccc1Cl`, with “inactive”; and `CC(=O)CC(=O)N(C)C`, with “inactive”. `CCC[C@H](N[C@@H](C)C(=O)N1[C@H](C(=O)O)C[C@@H]2CCCC[C@@H]21)C(=O)OCC`: the activity change, negative = cytotoxicity was -3.18% [at 13.5 µM] (inactive). Turning to `CCCCC(CC)COC(=O)c1ccc(N(C)C)cc1` (stereo not given), the Potency result was “inactive”. On the same count and under the same terms, the entry for `O=c1n(CC2CO2)c(=O)n(CC2CO2)c(=O)n1CC1CO1` (stereo not given) is “inactive”. For `Nc1ccc2c(O)cc(S(=O)(=O)O)cc2c1`, the “activity change, negative = cytotoxicity” value is -23.8% (inactive). With `Cc1cc(=O)[nH]c(=S)[nH]1`, the Potency entry was “inactive”. Turning to `O=C(O)c1ccc(O)cc1`, the Potency entry is “inactive”. Still for that read-out and setting: the entry for `O=C(OCc1ccccc1)c1ccccc1` is “inactive”; for `Cc1ncc([N+](=O)[O-])n1C` it is “inactive”. Still for that read-out and setting: the entry for `CC(=O)C(C)C` is “inactive”. `CC[C@H](C)C(=O)O[C@H]1C[C@@H](C)C=C2C=C[C@H](C)[C@H](CC[C@@H]3C[C@@H](O)CC(=O)O3)[C@H]21`: the Potency result was “inactive”. On the same count and under the same terms, then `CCC(C)OC(=O)c1ccc(O)cc1` (stereo not given), with “inactive”; and `Cc1ccc(C)c(O)c1`, with “inactive”; and `CC(C)(Oc1ccc(Cl)cc1)C(=O)O`, with “inactive”. The same measure, in the same setting: the entry for `CC1(C)NC(=O)N(c2ccc([N+](=O)[O-])c(C(F)(F)F)c2)C1=O` is “inactive”.
